Experimental findings from ChEMBL document CHEMBL3988442, “University of Dundee, Small-Polar-MMV Screening Library” (2021) are described below.

This assay concerns Leishmania donovani. Kind of assay: Leishmania intramacrophage assay. Type of assay: functional, organism-based. The arrangement: scale not given: in the data most compounds retested in dose-response had high values.

The whole screen tested about 69,000 compounds, of which about 1,000 (1.4%) showed an effect of 50% or more. The sample as a whole holds a higher share of strong results than the screen did.

As for `CC(C)NC(=O)[C@@H]1C[C@@H](N)CN1C(=O)CCSCc1ccccc1`, where the note is “30.3 µM, […]”, the “Percent Effect” value is 17.42%.
Consider `CCC[C@H]1CN(CCS(C)(=O)=O)C[C@@H]1NC(=O)c1cc(CC)on1`, for which, where the note is “30.3 µM, […]”, the “Percent Effect” value was -7.054%.
Still for that read-out and setting: the value for `CCS(=O)(=O)NCC1OCCc2cn(CCOC)nc21` (stereo not given) was 22.39%; that for `CNc1nc(CNC(=O)Nc2cccc(COCCOC(C)C)c2)cs1` was 10.56%.
On the same count and under the same terms, the result for `Cc1cc(O)n2nc(C3CCN(C(=O)c4ccccn4)CC3)cc2n1` reads -30.04%.
On to `O=C(NCCCn1cncn1)N1CCCCCC1`, for which the “Percent Effect” value (30 µM) came out at 20.62%.
As to `CCS(=O)(=O)NCCNC(=O)c1cc(Cl)c2c(c1)OCCCO2`, the “Percent Effect” value (30 µM, 30.03 µM) is 35.29%.
Take `COc1cccc2c1OCCCN(Cc1ncccc1C(=O)O)C2`: where the note is “30.3 µM, […]”, the “Percent Effect” value is -9.577%.
For the molecule `CN(CCCOc1ccccc1)C(=O)CN1CCc2cncnc2C1`, the “Percent Effect” value (30 µM, 30.03 µM) is recorded as 6.848%.
As to `N[C@@H]1CC[C@@H](NC(=O)c2ccccc2OC(F)(F)C(F)F)C1`, the “Percent Effect” value (30.3 µM, […]) was -30%.
As for `Cc1noc([C@]23COC[C@H]2CN(C(=O)COC2CCCC2)C3)n1`, the “Percent Effect” value (30.3 µM, […]) is on record as 14.27%.
Take `Cc1noc([C@]23COC[C@H]2CN(C(=O)Cc2ccsc2)C3)n1`: the “Percent Effect” value (30.3 µM, […]) turned out to be 57.44%.
Take `CCOCC(=O)N1C[C@@H]2COC[C@]2(c2nc(C)no2)C1`: the “Percent Effect” value (30.3 µM, […]) was determined as 46.85%.
On to `O=C(O)C(F)(F)F.c1cc(CN2CCC3(CCOCC3COCC3CC3)CC2)co1` (stereo not given), for which the “Percent Effect” value (30.3 µM, […]) turned out to be 12%.
With `Fc1cccc(N2CCCC3(C2)CN(c2ncccn2)CCO3)c1.O=C(O)C(F)(F)F.O=C(O)C(F)(F)F` (stereo not given), for the setting “30 µM, 30.03 µM”, the “Percent Effect” value is on record as 0.139%.
`Fc1cccc(N2CCCC3(CN(Cc4nccs4)CCO3)C2)c1.O=C(O)C(F)(F)F.O=C(O)C(F)(F)F` (stereo not given): the “Percent Effect” value (30.3 µM, […]) was 41.24%.
Take `CC(C)C1=NOC2(CCN(Cc3c[nH]c4ccccc34)CC2)C1`: the “Percent Effect” value (30.3 µM, […]) was 1.888%.
Same read-out and setting: the result for `c1cncc(C2=NOC3(CCN(Cc4c[nH]c5ccccc45)CC3)C2)c1` reads 11.25%; that for `c1ccc(C2=NOC3(CCN(Cc4c[nH]c5ccccc45)CC3)C2)cc1`, 96.36%; that for `CN(C(=O)c1ccc(S(=O)(=O)NC(C)(C)C)cc1)C1(C#N)CCC1`, 6.383%.
As to `CC(C)=CCN1CCC(c2nnc(CN3CCN(C)CC3)n2C)CC1`, the “Percent Effect” value (30.3 µM, […]) amounted to 50.84%.
As for `CN1CCC(c2nnc(CN3CCC(O)CC3)n2C)CC1`, the “Percent Effect” value (30 µM, 30.03 µM) was determined as 13.07%.
Still for that read-out and setting: the result for `CN1CCN(Cc2nnc(C3CCN(CC4CC4)CC3)n2C)CC1` reads 36.3%.
As for `CCc1sc(-c2nnc(CNC(C)Cn3cccn3)o2)cc1C` (stereo not given), the “Percent Effect” value (30.3 µM, […]) is given as -1.714%.
Regarding `O=C(c1cnc(Nc2ccccc2)nc1)N1CCC(O)(CO)CC1`, the “Percent Effect” value (30.3 µM, […]) is recorded as -16.52%.
For the molecule `c1ccc(Cn2cccn2)c(CNCc2cnc(N3CCCC3)nc2)c1`, for the setting “30.3 µM, […]”, the “Percent Effect” value was found to be 54.07%.
The same measure, in the same setting: the result for `CC(Cn1cccn1)NCc1cnc(N2CCCC2)nc1` (stereo not given) reads 6.002%; that for `c1cnn(CCNCc2cnc(N3CCCC3)nc2)c1`, 36.96%; that for `O=C(O)C(F)(F)F.O=C(O)C(F)(F)F.c1coc(CN2CCCn3c(CN4CCOCC4)nnc3C2)c1`, 2.025%.
With `O=c1ccc(-c2cccs2)nn1CN1CCN(c2ccccn2)CC1`, the “Percent Effect” value (30.3 µM, […]) is listed as 5.805%.
Still for that read-out and setting: the value for `CSCc1cccc(S(=O)(=O)NCCO)c1` was 7.47%.
As to `CCN(CC)CCNS(=O)(=O)c1cccc(CSC)c1`, the “Percent Effect” value (30.3 µM, […]) is recorded as -28.14%.
Same read-out and setting: the result for `CCNS(=O)(=O)c1cccc(CSC)c1` reads 64.35%.
In the case of `O=C(NCc1ccccn1)NC1CCOc2ccccc21` (stereo not given), the “Percent Effect” value (30 µM, 30.03 µM) stood at 24.88%.
Regarding `Cc1cc(CN(C)C(=O)c2ccc(F)cc2F)no1`, the “Percent Effect” value (30.3 µM, […]) is recorded as -6.199%.
Still for that read-out and setting: the result for `Cc1ccc(CN2CCC(c3cnccn3)CC2)s1` reads 12.08%; that for `Cc1ccc(CN2CCCC(c3cnccn3)C2)s1` (stereo not given), 27.06%.
Still for that read-out and setting: the value for `Cc1ccc(CN2CCOC(c3cnccn3)C2)s1` (stereo not given) was 57.91%.
For the molecule `COc1ccc(CNC(C)c2ccc(Cl)cc2)c(OC)c1OC` (stereo not given), under “30.3 µM, […]”, the “Percent Effect” value was 11.12%.
In the case of `COc1ccc(CNC(C)c2cccc(Cl)c2)c(OC)c1OC` (stereo not given), the “Percent Effect” value (30 µM, 30.03 µM) came out at 25.49%.
On to `COc1ccc(CNC(C)c2ccc(Cl)c(Cl)c2)c(OC)c1OC` (stereo not given), for which the “Percent Effect” value (30.3 µM, […]) is 55.53%.
On the same count and under the same terms, the value for `Cc1sc2nc(CCN)nc(N3CCC(N4CCCC4)CC3)c2c1C` was 27.1%.
In the case of `Cc1sc2nc(CCN)nc(N3CC(N4CCCCC4)C3)c2c1C`, the “Percent Effect” value (30.3 µM, […]) is recorded as 85.94%.
Turning to `Cc1sc2nc(CCN)nc(N3CCS(=O)(=O)CC3)c2c1C`, for the setting “30.3 µM, […]”, the “Percent Effect” value turned out to be 0.7518%.
For the molecule `Cc1sc2nc(CCN)nc(N3CCN(S(C)(=O)=O)CC3)c2c1C`, the “Percent Effect” value (30.3 µM, […]) was -0.9568%.
With `Cc1sc2nc(C(F)(F)F)nc(N3CCN(C)CC3)c2c1C`, for the setting “30.3 µM, […]”, the “Percent Effect” value came to 9.999%.
In the case of `CCOC(=O)N1CCN(c2nc(CCN)nc3sc(C)c(C)c23)CC1`, the “Percent Effect” value (30.3 µM, […]) is recorded as 81.77%.
The same measure, in the same setting: the result for `Cc1ccc(NC(=O)N2CCOC(C)(c3cnn(C)c3)C2)c(C)c1` (stereo not given) reads 12.13%; that for `Cc1nn(C)c(C)c1S(=O)(=O)N(C)Cc1nn(C)c(Cl)c1Cl`, 1.519%.
On to `Cc1cn2c(n1)CCC(NC(=O)c1oc(Br)cc1C)C2` (stereo not given), for which the “Percent Effect” value (30 µM) came to 33.37%.
